Screens from PubChem.
SMN2 splice enh – enhancers of SMN2 splice variant expression; AID 1458; Potency, µM (series often up to 46.1 µM), hits mostly activators; 210,000 compounds, 2.8% hits; HEK293 SMN2-luciferase splicing reporter, luminescence, 30-36 h; further: nearly all actives have a fitted effect of over 55% in size
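qHTS luciferase splicing reporter: luminescence rises when SMN2 exon 7 is included in transfected HEK293 cells. Compound exposure lasted 30-36 h at 37C, with 4.5 mM final sodium butyrate as control, followed by a ONE-Glo read.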
Rab9 promoter act – Rab9 promoter activation. Potency, µM (titrated, usually from 9.22 µM), actives largely listed as activators. Huh7 Rab9 promoter-luciferase reporter, luminescence, 24 h. 320,000 compounds, 2.8% hits. AID 485297; further: nearly all actives have a fitted effect of over 60% in size
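Measured in stably transfected Huh7 cells bearing a Rab9 promoter–luciferase construct: 24 h compound treatment at 37 °C, followed by luminescence detection.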
FLuc modulator – firefly luciferase modulation, counter-screen for miR-21 project; P08659; purified FLuc, Km substrates, luminescence inhibition; 360,000 compounds, 6.9% hits; Potency, µM (top dose mostly 57.5 µM), actives largely listed as inhibitors; further: nearly all actives have a fitted effect of over 55% in size
Target sequence (P08659 whole entry, looked up): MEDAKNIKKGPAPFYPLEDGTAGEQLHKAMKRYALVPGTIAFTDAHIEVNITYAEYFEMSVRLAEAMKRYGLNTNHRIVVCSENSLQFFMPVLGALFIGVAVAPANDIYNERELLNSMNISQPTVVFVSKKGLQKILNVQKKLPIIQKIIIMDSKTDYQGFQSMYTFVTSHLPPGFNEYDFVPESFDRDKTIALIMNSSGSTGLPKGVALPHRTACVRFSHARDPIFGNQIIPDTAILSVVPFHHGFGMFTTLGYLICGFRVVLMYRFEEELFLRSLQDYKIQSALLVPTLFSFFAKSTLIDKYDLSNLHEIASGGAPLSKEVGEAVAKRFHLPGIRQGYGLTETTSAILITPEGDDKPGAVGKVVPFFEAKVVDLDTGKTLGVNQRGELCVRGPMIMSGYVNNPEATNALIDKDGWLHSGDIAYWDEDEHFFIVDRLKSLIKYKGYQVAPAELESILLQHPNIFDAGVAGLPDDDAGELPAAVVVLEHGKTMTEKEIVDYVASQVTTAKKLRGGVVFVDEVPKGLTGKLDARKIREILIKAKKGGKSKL
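Purified P. pyralis luciferase, 10 nM final, with Km-level 10 uM D-luciferin and 10 uM ATP in 50 mM Tris acetate pH 7.5, 10 mM Mg acetate, 0.01% Tween-20, 0.05% BSA; 6-point qHTS titration about 60 µM downward; luminescence read.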
ELG1 genotox – inducers of genotoxicity in HEK293T ELG1-luciferase cells; AID 504466; HEK293T ELG1-luciferase reporter, luminescence, 16 h; 330,000 compounds, 1.3% hits; Potency, µM (series often up to 46 µM), most hits filed as activators; further: nearly all actives have a fitted effect of over 60% in size
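Reporter readout depends on ELG1 protein level, which increases with genetic stress. After 16 hr compound exposure at 37 °C, luciferase activity was quantified using ONE-Glo.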
NPC1 promoter act – activates the NPC1 promoter; 320,000 compounds, 2.4% hits; AID 485313; Huh7 NPC1 promoter luciferase reporter, 24 h; Potency, µM (highest dose often 9.22 µM), most hits filed as activators; further: nearly all actives have a fitted effect of over 60% in size
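Huh7 reporter cells (NPC1 promoter driving luciferase) are dosed with compound for 24 h at 37 °C, 5% CO2; luciferase detection reagent is then added and luminescence measured after 10 min at ambient temperature.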
Luc counter – counter-screen: inhibitors of Kinase-Glo firefly luciferase | Q27757 | Kinase-Glo luciferase, ATP luminescence, 8 min | Potency, µM (titrated, usually from 38.3 µM), most hits filed as inhibitors | 200,000 compounds, 0.28% hits | AID 1379; further: nearly all actives have a fitted effect of over 60% in size
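Light output from Kinase-Glo luciferase with luciferin and 10 uM ATP in 50 mM imidazole pH 7.2, KCl, MgCl2, Tween 20, BSA; compound pin-delivered, 8-min ambient incubation, then luminescence read.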
Of the large screens only hits and unclear results are named; the others gave an inactive call. Hits are enriched below; roughly 7.3% of the tested compounds scored in any of these assays. The call rests on the fitted dose curve; in most records, active means well fitted curve in the direction sought with a large enough effect; inconclusive means small, poorly fitted or top-dose-only effect, or another doubt; inactive means no such curve, though single readings can be large; an effect the other way counts as inactive or inconclusive.

COCc1cc(=O)[nH]c(/N=C(\N)Nc2c(F)cccc2F)n1	none (no result: SMN2 splice enh, Luc counter)
CC1CC(C)CN(CCCNC(=O)CN2C(=O)c3cccnc3Oc3ccc(Cl)cc32)C1 (centres undefined)	none (no result: SMN2 splice enh, Luc counter)
CCOC(=O)CSc1nc(-c2ccc(OC)cc2)ns1	FLuc modulator 23.9µM
O=C(Nc1scc(-c2ccccc2)c1C(=O)O)c1ccccc1Cl	FLuc modulator inconclusive (no result: SMN2 splice enh, Luc counter)
CC(/C=N/NC(=O)c1cnccn1)=C\c1ccco1	Rab9 promoter act inconclusive, FLuc modulator 12µM, ELG1 genotox inconclusive, NPC1 promoter act inconclusive (no result: SMN2 splice enh, Luc counter)
CC(/C=N/NC(=O)CSc1nnc(SCc2ccccc2)s1)=C\c1ccco1	FLuc modulator 21.3µM
O=C1/C(=C/c2ccc(O)cc2)SC(=S)N1CC1CCCO1 (centres undefined)	FLuc modulator inconclusive (no result: SMN2 splice enh, Luc counter)
CN(C(=O)CSc1nnc2[nH]c(=O)cc(-c3ccccc3)n12)c1ccccc1	FLuc modulator 19µM (no result: SMN2 splice enh, Rab9 promoter act, ELG1 genotox, NPC1 promoter act, Luc counter)
COc1ccc(/C=N/NC(=O)c2ccccc2O)cc1CSc1ccccn1	FLuc modulator 19µM
Cc1cc(Cl)c2oc(C(=O)NCCN3CCCCC3CO)c(C)c2c1 (centres undefined)	ELG1 genotox inconclusive (no result: SMN2 splice enh, Luc counter)
O=C1C(=O)N(C2CCN(S(=O)(=O)c3ccc(F)cc3)CC2)CCN1Cc1ccccc1	none (no result: SMN2 splice enh, Rab9 promoter act, ELG1 genotox, NPC1 promoter act, Luc counter)
CC(C)c1ccc(N=C2N=C(N)c3ccccc32)cc1	Rab9 promoter act inconclusive, FLuc modulator 0.477µM, ELG1 genotox inconclusive (no result: SMN2 splice enh, Luc counter)
CC(C)(C)c1cc(C(=O)C[n+]2ccc(C(=O)NCCCO)cc2)cc(C(C)(C)C)c1O	none (no result: SMN2 splice enh, Luc counter)
CNC(=S)NNc1nc(C)cc(C)n1	none
CCOC(=O)CSc1nc2ccc(NC(=O)CSc3nnnn3Cc3ccccc3)cc2s1	none
CC(=O)Nc1cccc(C(=O)N/N=C/c2ccc(F)cc2)c1	Rab9 promoter act 1.4µM, FLuc modulator 6µM, ELG1 genotox 16µM, NPC1 promoter act 2.8µM
Cc1nn(-c2ccccc2)c(C)c1/C=N/NC(=O)c1cc(-c2cccs2)[nH]n1	FLuc modulator 13.5µM
Cc1ccc(C(=O)Nc2ccc(C(=O)N/N=C/c3ccncc3)cc2)cc1	none
CN(C)CCNC(=O)C(=O)NCC(c1ccc2c(c1)OCO2)N1CCOCC1 (centres undefined)	none (no result: SMN2 splice enh, Rab9 promoter act, ELG1 genotox, NPC1 promoter act, Luc counter)
CC(=O)Nc1ccc(S(=O)(=O)N(C)CC(=O)NNC(=O)Cc2nc3ccccc3n2C)cc1	none (no result: SMN2 splice enh, Rab9 promoter act, FLuc modulator, NPC1 promoter act, Luc counter)
Cc1noc(NS(=O)(=O)c2ccc(N/C=C\C(=O)c3cccs3)cc2)c1C	FLuc modulator 17µM
CCCCSC(=O)Nc1ccccc1	FLuc modulator 17µM, ELG1 genotox inconclusive
CCOC(=O)CSc1nc2ccc(NC(=O)c3ccccc3F)cc2s1	FLuc modulator 15µM (no result: SMN2 splice enh, Rab9 promoter act, ELG1 genotox, NPC1 promoter act, Luc counter)
Cc1cccc(-c2noc(-c3ccccc3OCC(=O)Nc3ccccc3[N+](=O)[O-])n2)c1	none (no result: SMN2 splice enh, Rab9 promoter act, ELG1 genotox, NPC1 promoter act, Luc counter)
Nc1[nH]nc2nc(N3CCCC3)nc(-c3ccccc3)c12	none
Clc1ccc2nc(N3CCCCC3)[nH]c2c1	SMN2 splice enh 14.1µM, Rab9 promoter act 1.41µM, FLuc modulator 4.78µM, ELG1 genotox 2.06µM, NPC1 promoter act 1.58µM
Cc1ccc(-c2nnc(SCC(=O)Nc3ccc4c(c3)oc3ccccc34)n2C)c(Cl)c1	FLuc modulator 9.5µM
CC(C)N(C)C1CCN(C(=O)Nc2ccc(Cl)cc2)CC1	none
CN(Cc1ccc(F)cc1)C(=O)c1ccc(NS(=O)(=O)c2ccccc2)cc1	none (no result: SMN2 splice enh, Luc counter)
Cc1occc1C(=O)Nc1sccc1C(N)=O	FLuc modulator inconclusive (no result: SMN2 splice enh, Luc counter)
Cc1nn(-c2ccccn2)c2nc(-c3cccs3)cc(C(=O)NCc3ccco3)c12	FLuc modulator 6.7µM (no result: SMN2 splice enh)
CCN(CC)c1ccc(/C=N/NS(=O)(=O)c2ccc(C)c([N+](=O)[O-])c2)cc1	none (no result: SMN2 splice enh, Luc counter)
CCc1ccc(/C=N/Nc2ncnc3nc[nH]c23)cc1	Rab9 promoter act 1.3µM, FLuc modulator 3µM, ELG1 genotox 7.3µM, NPC1 promoter act 2.8µM (no result: SMN2 splice enh, Luc counter)
O=C(CSCc1ccccc1)N1CCN(c2ccc(F)cc2)CC1	none
COc1cc(NC(=O)CCN2CC(C)OC(C)C2)cc(OC)c1 (centres undefined)	none (no result: SMN2 splice enh, Luc counter)
CCOc1ccc(C(=O)NCC(=O)NNC(=O)c2cc(C)oc2C)cc1OCC	none (no result: SMN2 splice enh, Rab9 promoter act, FLuc modulator, NPC1 promoter act, Luc counter)
Cc1ccc(-c2cc(C(=O)NCc3ccccn3)c3ccccc3n2)cc1	SMN2 splice enh inconclusive, FLuc modulator 4.26µM
Cc1ccc(OC2=NS(=O)(=O)c3ccccc32)cc1	none
Cc1cc(C(=O)COC(=O)c2ccco2)c(C)n1Cc1ccco1	Rab9 promoter act 1.4µM, FLuc modulator 0.21µM, ELG1 genotox 2.6µM, NPC1 promoter act inconclusive
Cc1nn(-c2ccccc2)c(C)c1/C=N/NC(=O)c1cccs1	SMN2 splice enh 17.8µM, Rab9 promoter act inconclusive, FLuc modulator 8.49µM, ELG1 genotox inconclusive, NPC1 promoter act inconclusive
Cc1ccc(-c2nc3ccc(NS(=O)(=O)c4ccccc4)cc3[nH]2)o1	SMN2 splice enh inconclusive, Rab9 promoter act inconclusive, FLuc modulator 12µM, ELG1 genotox inconclusive, NPC1 promoter act 3.98µM
